The list is not random: actives were taken first. Their share in the collection is about 3.8%.
HT1080 IDH1KD tx – kills HT-1080 cells with IDH1 knockdown; HT-1080 IDH1 knockdown viability, ATP luminescence, 48 h; Potency, µM (top dose mostly 46.1 µM), usual class: cytotoxic; actives 2% (n = 360,000); AID 686971
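Luminescent ATP read-out (CellTiter-Glo, 10 min at room temperature) after 48 h compound exposure at 37 °C gave viability of IDH1-knockdown HT-1080 cells. Activity was normalised to DMSO and cell-free wells, then fitted as concentration-response curves.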
ATXN viability – viability counter-screen for ATXN expression inhibitors | actives 0.49% (n = 400,000) | S2 cells (HEK-293 line with an ATXN2-luciferase reporter) viability, CellTiter-Fluor protease fluorescence, 24 h | Potency, µM (highest dose often 56.7 µM), hits mostly cytotoxic; further: nearly all actives have a fitted effect of over 40% in size
TGFb SMAD3 inh – blocks TGF-b signaling; AID 588855; HepG2 CAGA-GFP TGF-b/SMAD3 reporter, GFP fluorescence, 18 h; TGF-beta stimulated, 500 pg/mL final; Potency, µM (titrated, usually from 46.1 µM), actives largely listed as inhibitors; actives 1.2% (n = 410,000); further: nearly all actives have a fitted effect of over 65% in size
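Read-out: total well GFP (ex488/em500-530) summed from mean per-cell fluorescence. Cells: HEPG2 CAGA-GFP, 1% FBS DMEM, 18 h at 37 degrees C with 500 pg/mL final TGF-beta. Unstimulated wells served as the full-inhibition control; stimulated DMSO wells = 0%.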
HT1080NT lethal – kills 2HG-producing HT-1080-NT fibrosarcoma cells | AID 686970 | Potency, µM (highest dose often 46.1 µM), hits mostly cytotoxic | HT-1080-NT fibrosarcoma viability, CellTiter-Glo ATP luminescence, 48 h | actives 1.6% (n = 360,000);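 further: NT is the 2HG producing partner of a matched IDH1 knockdown line; nearly all actives have a fitted effect of over 55% in size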
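HT-1080-NT fibrosarcoma cells (2HG-overproducing), 750 cells/well in RPMI with 5% FBS, dosed after 2 h and incubated 48 h at 37C. CellTiter-Glo luminescence normalized to DMSO and no-cell wells; concentration-response curves fitted and classed.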
HepG2 tox – counter-screen for TGF-b inhibitors: cytotoxicity in HepG2 cells; actives 0.76% (n = 410,000); AID 588856; Potency, µM (top dose mostly 46.1 µM), usual class: cytotoxic; HepG2 CAGA-GFP viability, ATP luminescence, 18 h
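CellTiter-Glo luminescence gave cytotoxicity after 18 hours at 37 degrees C. The cells were HepG2 CAGA-GFP in 1% FBS DMEM, stimulated with 500 pg/mL TGF-beta after compound addition. %Activity was normalised to no-cell wells (complete cell-killing) and DMSO (no toxicity), and curves were fitted and classified.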
ATXN2 expr inh – inhibitors of ATXN2 expression | HEK-293 ATXN2-luciferase reporter, luminescence, 24 h | Potency, µM (highest dose often 57 µM), hits mostly inhibitors | actives 0.72% (n = 360,000) | AID 1745845; further: nearly all actives have a fitted effect of over 55% in size
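ATXN2-luciferase reporter cells (luciferase flanked by upstream and downstream ATXN2 gene portions) were treated 24 h at 37 °C with compounds at up to 57 uM. SteadyGlo luminescence gave expression; GF-AFC fluorescence gave viability.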
A number is an active result; n = inactive; u = inconclusive; x = not tested or not shown; ! = a repeat was not active. The call rests on the fitted dose curve; in most records, active means well fitted curve in the direction sought with a large enough effect; inconclusive means small, poorly fitted or top-dose-only effect, or another doubt; inactive means no such curve, though single readings can be large; an effect the other way counts as inactive or inconclusive.

SMILES | HT1080 IDH1KD tx | ATXN viability | TGFb SMAD3 inh | HT1080NT lethal | HepG2 tox | ATXN2 expr inh
CCCCCCCCCC[n+]1ccc(/C=C/c2ccc(N(C)C)cc2)c2ccccc21 | x | x | u | x | n | x
O=C(N/N=C/c1ccc([N+](=O)[O-])o1)c1cc(-c2ccncc2)nc2ccccc12 | u | u | n | 4µM | n | u
COC(=O)C1=C(C)N(CC2CC2)C(=NCc2cccc(C(F)(F)F)c2)N[C@H]1c1ccccc1 | n | u | n | n | n | u
Cc1onc(-c2c(F)cccc2Cl)c1-c1nnc(-c2ccc(C(F)(F)F)cc2)o1 | 26µM | u | u | n | n | n
CC(C)(C)c1ccc(-c2cc(-c3ccccc3O)[nH]n2)cc1 | 15µM | u | 18µM | u | n | n
CC1(C)Cc2c(C#N)c(N)sc(=S)c2CS1 | n | n | n | n | 3.55µM | n
COc1ccc(OCCN2CCC(C(=O)NC(c3ccsc3)c3ccccc3C)CC2)cc1 (configuration not stated) | u | u | n | u | n | n
Cc1cc(NCCCN2CCOCC2)n2ncc(-c3ccc(Cl)cc3)c2n1 | n | u | n | n | n | n
COCC(=O)Nc1cc(C(=O)N2CCN(c3ccc(Cl)cn3)CC2)c2c(c1)nc(C1CCC1)n2C | x | n | x | x | x | x
CCOC(=O)C1=C(CNCc2ccc(C)cc2)NC(=O)NC1c1ccc(OC)cc1 (configuration not stated) | 9.2µM | u | n | u | n | n
C=CCc1cccc(/C=N/NC(=O)CCC(=O)Nc2ccc(F)cc2)c1O | 23µM | n | u | u | n | 3.5µM
COc1ccccc1/C=C/C(=O)OCC(=O)Nc1ccc(Cl)cn1 | n | n | n | n | n | 25µM
c1ccc2nc(-c3cc4ccccc4s3)ccc2c1 | x | x | n | x | n | x
O=C(Nc1ccccc1N1CCN(C(=O)c2ccccc2)CC1)c1ccc([N+](=O)[O-])o1 | 16µM | n | 11µM | u | n | n
C/C(CC(=O)Nc1ccccn1)=N\NC(=O)c1ccc2ccccc2c1 | n | n | n | n | n | n
Cc1cccc(NC(=O)c2cc3c(=O)n(Cc4cccnc4)ccc3nc2C)c1 | x | n | n | x | n | n
CCOc1ccc2nc(N3CCCC(C(=O)Nc4ccccc4CC)C3)sc2c1 (configuration not stated) | x | x | n | x | n | x
CCc1ccc(-c2nc(CN3CCCC(C(=O)N4CCN(c5cc(Cl)ccc5C)CC4)C3)c(C)o2)cc1 (configuration not stated) | x | 16µM | u | x | n | 20µM
O=C(CSc1nc(=O)[nH]c2c1CCC2)Nc1cc(C(F)(F)F)ccc1Cl | x | x | n | x | n | x
CCOC(=O)c1ccc(N2CCOCC2)c(NC(=O)c2c(-c3ccccc3)noc2C)c1 | 2.06µM | n | n | 1.84µM | n | n
O=C1N/C(=N\N=C\c2cccnc2)SC1Cc1ccc(SC(F)F)cc1 (configuration not stated) | 23µM | u | n | u | n | 13µM
Cn1cc(CN2CCC(n3nccc3NC(=O)c3ccccc3Cl)CC2)c2ccccc21 | u | u | u | u | n | u
c1cc2c3c(cccc3c1)C(N1CCOCC1)=N2 | n | x | n | n | n | n
COCCCNC(=O)Cn1c(=O)n(Cc2ccc(C(=O)NCc3ccc(C)cc3)cc2)c(=O)c2ccccc21 | x | n | n | x | n | n
Cc1cc2ccccc2cc1C(=O)c1ccccc1 | n | n | n | n | n | n
SMILES | HT1080 IDH1KD tx | ATXN viability | TGFb SMAD3 inh | HT1080NT lethal | HepG2 tox | ATXN2 expr inh
O=C(O)c1ccc(N/N=C/c2ccc(-c3ccc(Br)cc3)o2)cc1 | 23µM | n | n | 26µM | n | n
CCOc1ccccc1C(=O)Nc1cc2c(cc1N1CCCC1)n(CC)c(=O)n2CC | n | 14µM | u | n | n | x
COc1ccccc1/C=C\C(=O)NCC(=O)N/N=C/c1ccc(O)cc1O | 9.2µM | u | u | u | n | n
Cc1cc(Cl)cc(C)c1OCCOCCNCc1ccccc1 | n | u | u | u | 14µM | x
CNc1ccccc1C(=O)OC(C)C(=O)Nc1ccc(Cl)cn1 (configuration not stated) | n | n | n | n | n | 8.9µM
CCCC[n+]1c2ccccc2cc2ccccc21 | u | x | u | 23µM | n | x
CCCC1(c2ccccc2)NC(=O)N(CC(=O)Nc2sc(-c3ccccc3)cc2C(=O)OCC)C1=O (configuration not stated) | 11.6µM | n | n | 16.4µM | n | n
COc1ccc(C)cc1NCc1cccc(OC)c1OC | n | n | n | n | n | n
O=C(NCC1CCC2(CCN(Cc3cccn3-c3ccc(Cl)cn3)CC2)O1)c1ccccc1 (configuration not stated) | x | n | x | x | x | x
CCS(=O)(=O)NCCc1sc2nc(-c3ccc(OC)cc3)nn2c1C | x | x | u | x | n | x
Cc1ccc(NC(=O)CN2C(=O)COc3ccc(S(=O)(=O)N4CCOCC4)cc32)c(Cl)c1 | x | x | n | x | n | x
CC(C)CC(N)c1csc(NC(=O)Nc2ccccc2Cc2ccccc2)n1 (configuration not stated) | u | x | u | u | n | u
CC1CCN(S(=O)(=O)c2ccc3nc(Nc4ccc(C#N)cc4)ccc3c2)CC1 | x | u | 10µM | x | n | n
Cc1ccc(C(=O)N2N=C(c3ccc(Br)cc3)CC2c2ccccc2O)cc1 (configuration not stated) | 15µM | x | u | 15µM | n | u
NC(=O)c1ccc(I)c([N+](=O)[O-])c1 | x | x | x | x | x | n
O=C1C(Cl)=C(N2CCN(c3ccccc3[N+](=O)[O-])CC2)C(=O)c2ccccc21 | u | u | 11µM | n | n | n
Cc1ccc(Cc2c(C)nc3nc(SCC(=O)NCc4ccco4)nn3c2C)cc1 | 2.6µM | u | n | u | n | n
CCOC(=O)C1=C(CNCc2ccc(Cl)cc2)NC(=O)NC1c1ccccc1 (configuration not stated) | x | u | u | x | n | n
COCCOCC(OC)OC | x | n | x | x | x | n
COc1cccc(C(=O)Nc2nnc(-c3cccs3)o2)c1 | n | 28µM | n | n | n | u
COC(=O)CC1(CC(N)=O)SCCS1 | u | n | u | n | 14.1µM | n
COc1ccc2c(c1)c[n+](C)c1c3cc(OC)c(OC)cc3ccc21 | 10µM | u | x | 9.2µM | x | 18µM
CC(=O)Nc1ccc(S(=O)(=O)N2CCC(c3nnc(-c4ccc(C)cc4)o3)CC2)cc1 | n | 18µM | u | n | n | 20µM!

Screens from PubChem.
